# Laboratory results taken from PubChem BioAssay.
# Calls of active or inactive are those of the source. Cut-off read from the data, not from the text of the source, unless noted: active = inhibition above about 80%; inactive = the rest.
# Tests used:
# [1] = viability loss with induced miR-34 in A549 – imaging, A549 dox-inducible miR-34, nuclei and caspase counts, primary screen (AID 1347080;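 active = compounds whose cell count with miR-34 switched on is under 0.7 times the count with it off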); conditions: A549 miR-34 inducible, Hoechst nuclei count, 48 h
# [2] = MELAS cybrid and Rieske KO viability enhancers – cell-based, MELAS cybrids, Rieske KO mouse fibroblasts, CellTiter-Glo, primary screen (AID 1508586;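 active = mean z-score across replicates of 1.96 or higher in either the MELAS or the Rieske mutant cell line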;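 note: z relative to plate mean and SD of compound and empty wells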); conditions: low glucose
# [3] = growth inhibition, single agent or in combination, cell-based, chromothripsis tumors, cisplatin or BGB combos (AID 1671449); conditions: LFS_MB_P medulloblastoma cells;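 note: cells exposed for 96 hours; 0% = vehicle DMSO and 100% = killing by high DMSO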
# [4] = growth inhibition, single agent and combos, cell-based, chromothripsis tumors, cisplatin or BGB combos (AID 1671450); conditions: HDN33 neuroblastoma cells, stronger effect = higher value;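 note: cells exposed to compound for four days; 0% = vehicle DMSO and 100% = cell killing by high DMSO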
# [5] = growth inhibition, single agents and combos, ICB984, cell-based, cisplatin or BGB combos, synergistic combos for chromothripsis tumors (AID 1671451; call rule not given here;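 note: cells exposed for 96 hours before readout; 0% = vehicle DMSO and 100% = killing by high DMSO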); conditions: ICB984 medulloblastoma cells, drug combinations, stronger effect = higher value
# [6] = growth inhibition, single agents and combos, LFS_MB_1R, cell-based, cisplatin or BGB combos, synergistic combos for chromothripsis tumors (AID 1671452); conditions: LFS_MB_1R medulloblastoma cells, stronger effect = higher value;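 note: cells exposed for 96 hours before readout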
# [7] = growth inhibition, single agents and combos, HTB85, cell-based, BGB or cisplatin IC20 combos, synergistic combos for chromothripsis tumors (AID 1671453); conditions: HTB85 osteosarcoma cells, drug combinations, stronger effect = higher value;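 note: cells exposed for 96 hours before readout; 0% = vehicle DMSO and 100% = high DMSO killing control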
# [8] = growth inhibition, single agents and combos, CRL2098, cell-based, BGB or cisplatin IC20 combos, synergistic combos for chromothripsis tumors (AID 1671454); conditions: CRL2098 osteosarcoma cells, drug combinations, stronger effect = higher value;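 note: cells exposed for 96 h before readout; 0% = vehicle DMSO and 100% = killing by high DMSO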
# [9] = growth inhibition, single agents and combos, HD-MB03, cell-based, BGB or cisplatin IC20 combos, synergistic combos for chromothripsis tumors (AID 1671455; in the data active = inhibition above about 83%;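 note: 0% = vehicle DMSO and 100% = high DMSO as cytotoxic control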); conditions: HD-MB03 medulloblastoma cells, stronger effect = higher value
# [10] = growth inhibition, single agents and combos, UWB1.289, cell-based, BGB or cisplatin combos, synergistic combos for chromothripsis tumors (AID 1671456); conditions: UWB1.289 ovarian carcinoma cells, stronger effect = higher value;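 note: cells exposed to compound for four days; 0% = vehicle DMSO and 100% = killing by high DMSO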
# [11] = growth inhibition, single agents and combos, LFS_MB_2R, cell-based, cisplatin combos, synergistic combos for chromothripsis tumors (AID 1671457); conditions: LFS_MB_2R medulloblastoma cells, stronger effect = higher value;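 note: cells exposed to compound for four days before readout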
# [12] = growth inhibition, MDA-MB-436, cell-based, BGB or cisplatin combos, synergistic combos for chromothripsis tumors (AID 1671458; call rule not given here;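 note: cells exposed for 96 hours; 0% = vehicle DMSO and 100% = killing by high DMSO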); conditions: MDA-MB-436 breast carcinoma growth inhibition, drug combinations, stronger effect = higher value
# [13] = UWB1.289_BRCA1 ovarian cancer growth, cell-based, BGB or cisplatin combinations (AID 1671459); conditions: UWB1.289 BRCA1 ovarian carcinoma, drug combinations, stronger effect = higher value
# [14] = drug combination toxicity in non-malignant astrocytes – cell-based, BGB or cisplatin IC20 combos, cytotoxicity control for chromothriptic childhood tumor combination screen (AID 1671460); conditions: Human astrocytes, viability inhibition, drug combinations, at 0.5 µM, stronger effect = higher value;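 note: cells exposed to compounds for 96 hours before viability readout; 0% = vehicle and 100% = killing control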
# [15] = BT084 cell growth, single and combined drugs, ICGC_MB145, cisplatin and BGB IC40 combos (AID 1671461); conditions: BT084 medulloblastoma cells, drug combinations, stronger effect = higher value;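 note: cells exposed to drugs for 96 hours; 0% = vehicle DMSO and 100% = high DMSO full killing control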
# [16] = RCMB18 cell growth, single agent and combined, cisplatin and BGB IC40 combos (AID 1671462); conditions: RCMB18 medulloblastoma cells, stronger effect = higher value;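 note: cells exposed to compound for four days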
# [17] = CRL1545 cell growth, single agent and combined, cisplatin and BGB IC20 combos (AID 1671464); conditions: CRL1545 osteosarcoma cells, stronger effect = higher value;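 note: cells exposed to compound for 96 hours before readout; 0% = vehicle DMSO and 100% = high DMSO killing control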
# [18] = stronger effect = lower value, cell number ratio, induced over uninduced
# [19] = measured here: relative caspase fold change +Dox/-Dox
# [20] = measured here: total cells with miR-34 induction, stronger effect = lower value
# [21] = measured here: total cells without miR-34 induction
# [22] = MELAS cybrid survival, CellTiter-Glo 48 h, stronger effect = higher value
# [23] = Rieske KO mouse fibroblast survival, CellTiter-Glo 72 h
# [24] = at 0.5 µM, stronger effect = higher value
# [25] = measured here: combination with BGB IC20, at 0.005 µM
# [26] = measured here: combination with BGB IC40, at 0.005 µM
# [27] = measured here: combination with BGB IC40, at 0.05 µM
# [28] = measured here: combination with cisplatin, at 0.5 µM, stronger effect = higher value
# [29] = measured here: combination with cisplatin, at 5 µM, stronger effect = higher value
# [30] = measured here: with BGB IC20 combination, at 0.5 µM
# [31] = measured here: with cisplatin IC20 combination, at 0.5 µM
# [32] = measured here: 5 uM single agent, at 5 µM
# [33] = measured here: combination with cisplatin, at 0.5 µM
# [34] = measured here: combination with cisplatin, at 5 µM
# [35] = measured here: with BGB IC20, at 0.5 µM
# [36] = measured here: with BGB IC20, at 5 µM
# [37] = measured here: with cisplatin IC20, at 0.5 µM
# [38] = measured here: with cisplatin IC20, at 5 µM
# [39] = measured here: combination with BGB at IC20, at 0.5 µM
# [40] = measured here: combination with cisplatin at IC20, at 0.5 µM
# [41] = measured here: combo with BGB at IC20, at 0.5 µM
# [42] = measured here: combo with cisplatin at IC20, at 0.5 µM
# [43] = measured here: inhibition with BGB combination, at 0.05 µM
# [44] = measured here: inhibition with cisplatin combination, at 0.05 µM
# [45] = measured here: BGB combination, at 0.5 µM
# [46] = measured here: BGB combination, at 5 µM
# [47] = measured here: cisplatin combination, at 0.5 µM
# [48] = measured here: cisplatin combination, at 5 µM
# [49] = BGB combination, concentration series, at 5 µM
# [50] = cisplatin combination, concentration series, at 5 µM
# [51] = measured here: combo with BGB IC20
# [52] = measured here: combo with cisplatin IC20
smiles,measurement,setting,value
NC(=S)NN=Cc1ncccc1N,fold change,[1]; [18],1.15 (inactive)
same,fold change,[1]; [19],0.619
same,cell count,[1]; [20],1840
same,cell count,[1]; [21],1600
same,z-score,[2]; [22],1.28
same,z-score,[2]; [23],3.3
same,inhibition,[3]; [24],-16.7% (inactive)
same,inhibition,[3]; [25],-2.55%
same,inhibition,[3]; [26],-23%
same,inhibition,[3]; [27],-3.08%
same,inhibition,[3]; [28],-29.8%
same,inhibition,[3]; [29],-31.8%
same,inhibition,"[4]; BGB combo, at 5 µM",85%
same,inhibition,[4]; at 0.5 µM,11.9% (inactive)
same,inhibition,"[4]; cisplatin combo, at 5 µM",80.1%
same,inhibition,[4]; [30],3.11%
same,inhibition,[4]; [31],14.3%
same,inhibition,"[4]; single agent, at 5 µM",84.5%
same,inhibition,"[5]; BGB IC20 combo, at 0.005 µM",-9.24%
same,inhibition,"[5]; BGB IC40 combo, at 0.005 µM",-38.2%
same,inhibition,"[5]; BGB IC40 combo, at 0.05 µM",-31.3%
same,inhibition,[5]; at 0.5 µM,-16.4% (inactive)
same,inhibition,"[5]; cisplatin combo, at 0.05 µM",-36.5%
same,inhibition,"[5]; cisplatin combo, at 0.5 µM",-17.6%
same,inhibition,"[5]; cisplatin combo, at 5 µM",-14.8%
same,inhibition,[5]; [32],-38.9%
same,inhibition,[6]; at 0.5 µM,-7% (inactive)
same,inhibition,[6]; [27],-3.08%
same,inhibition,[6]; [33],22.7%
same,inhibition,[6]; [34],-19.1%
same,inhibition,[7]; at 0.5 µM,-8.27% (inactive)
same,inhibition,[7]; [35],-17.3%
same,inhibition,[7]; [36],67.1%
same,inhibition,[7]; [37],-3.68%
same,inhibition,[7]; [38],77.8%
same,inhibition,"[7]; single agent, at 5 µM",84.1%
same,inhibition,[8]; at 0.5 µM,-55.6% (inactive)
same,inhibition,[8]; [39],-6.91%
same,inhibition,[8]; [40],-62.8%
same,inhibition,[9]; at 0.5 µM,-11.3% (inactive)
same,inhibition,[9]; [41],-13%
same,inhibition,[9]; [42],-15.8%
same,inhibition,[10]; at 0.5 µM,-4.48% (inactive)
same,inhibition,[10]; [43],-19.9%
same,inhibition,[10]; [44],-12.6%
same,inhibition,[11]; at 0.5 µM,-23.1% (inactive)
same,inhibition,[11]; [33],-11.4%
same,inhibition,[11]; [34],-13.5%
same,inhibition,[12]; at 0.5 µM,-24% (inactive)
same,inhibition,[12]; [45],-21.8%
same,inhibition,[12]; [46],39.5%
same,inhibition,[12]; [47],-34.4%
same,inhibition,[12]; [48],62.7%
same,inhibition,[13]; [49],56.4%
same,inhibition,[13]; at 0.5 µM,0.83% (inactive)
same,inhibition,[13]; [50],62.5%
same,inhibition,[14],13.8% (inactive)
same,inhibition,[14]; [51],17.9%
same,inhibition,[14]; [52],11.3%
same,inhibition,[15]; at 0.5 µM,-38.9% (inactive)
same,inhibition,"[15]; cisplatin combination, at 0.5 µM",-29.3%
same,inhibition,"[15]; cisplatin combination, at 5 µM",-3.12%
same,inhibition,"[15]; measured here: BGB IC40 combination 0.05 uM, at 0.05 µM",-31.2%
same,inhibition,"[15]; single agent, at 5 µM",-27%
same,inhibition,[16]; at 0.5 µM,-9.8% (inactive)
same,inhibition,"[16]; cisplatin combo, at 5 µM",15.6%
same,inhibition,"[16]; measured here: BGB IC40 combination, at 0.05 µM",-6.51%
same,inhibition,[16]; [33],3.15%
same,inhibition,"[16]; single agent, at 5 µM",-34.2%
same,inhibition,[17]; at 0.5 µM,10.3% (inactive)
same,inhibition,[17]; [30],-9.01%
same,inhibition,[17]; [31],19.9%
same,inhibition,"[17]; single agent, at 0.05 µM",29.3%
same,inhibition,"[17]; single agent, at 5 µM",63.9%
Cc1cc(C=CC#N)cc(C)c1Nc1ccnc(Nc2ccc(C#N)cc2)n1,fold change,[1]; [18],0.909 (inactive)
same,fold change,[1]; [19],0.615
same,cell count,[1]; [20],5740
same,cell count,[1]; [21],6310
same,z-score,[2]; [22],-0.58 (inactive)
same,z-score,[2]; [23],1.5
same,inhibition,[3]; [24],-21.9% (inactive)
same,inhibition,[3]; [25],-35.7%
same,inhibition,[3]; [26],-21.8%
same,inhibition,[3]; [27],-24.8%
same,inhibition,[3]; [28],-44.6%
same,inhibition,[3]; [29],-38.4%
same,inhibition,"[4]; BGB combo, at 5 µM",-13%
same,inhibition,[4]; at 0.5 µM,-0.82% (inactive)
same,inhibition,"[4]; cisplatin combo, at 5 µM",4.37%
same,inhibition,[4]; [30],-15.3%
same,inhibition,[4]; [31],22.4%
same,inhibition,"[4]; single agent, at 5 µM",-11.3%
same,inhibition,"[5]; BGB IC20 combo, at 0.005 µM",-0.887%
same,inhibition,"[5]; BGB IC40 combo, at 0.005 µM",-17%
same,inhibition,"[5]; BGB IC40 combo, at 0.05 µM",-41.8%
same,inhibition,[5]; at 0.5 µM,-20.3% (inactive)
same,inhibition,"[5]; cisplatin combo, at 0.05 µM",-45.8%
same,inhibition,"[5]; cisplatin combo, at 0.5 µM",-18.9%
same,inhibition,"[5]; cisplatin combo, at 5 µM",-30.5%
same,inhibition,[5]; [32],-25.1%
same,inhibition,[6]; at 0.5 µM,-21.6% (inactive)
same,inhibition,[6]; [27],-25.9%
same,inhibition,[6]; [33],2.17%
same,inhibition,[6]; [34],-13.4%
same,inhibition,[7]; at 0.5 µM,-10.2% (inactive)
same,inhibition,[7]; [35],-9.74%
same,inhibition,[7]; [36],-26.3%
same,inhibition,[7]; [37],-28.3%
same,inhibition,[7]; [38],-20.2%
same,inhibition,"[7]; single agent, at 5 µM",0.45%
same,inhibition,[8]; at 0.5 µM,-49.8% (inactive)
same,inhibition,[8]; [39],-61.5%
same,inhibition,[8]; [40],-40%
same,inhibition,[9]; at 0.5 µM,-1.33% (inactive)
same,inhibition,[9]; [41],-1%
same,inhibition,[9]; [42],-1.41%
same,inhibition,[10]; at 0.5 µM,1.47% (inactive)
same,inhibition,[10]; [43],-12.2%
same,inhibition,[10]; [44],6.05%
same,inhibition,[11]; at 0.5 µM,-13.3% (inactive)
same,inhibition,[11]; [33],-13.5%
same,inhibition,[11]; [34],-51.8%
same,inhibition,[12]; at 0.5 µM,-19.9% (inactive)
same,inhibition,[12]; [45],-6.06%
same,inhibition,[12]; [46],-3.72%
same,inhibition,[12]; [47],-45.9%
same,inhibition,[12]; [48],-32.4%
same,inhibition,[13]; [49],96.3%
same,inhibition,[13]; at 0.5 µM,0.87% (inactive)
same,inhibition,[13]; [50],96.7%
same,inhibition,[14],1.39% (inactive)
same,inhibition,[14]; [51],-1.88%
same,inhibition,[14]; [52],-1.66%
same,inhibition,[15]; at 0.5 µM,-3.04% (inactive)
